About 7,900 targets were measured; listed, in parts, are those with a hit and a random draw of the rest. About 0.6% of all pairs of compound and target were hits. Values without a mark were called inactive.
How the values were obtained:
Experiment in all cases: log2 fold change, soluble protein after heating vs DMSO (PISA); higher = thermal stabilisation; K562 cells, 10 uM, 30 min; active = over 0.2 and 3.5 SD of the protein, either way, in both replicates (recomputed)
[1] = compound: CC[C@@H]1C(=O)N(C)c2cnc(Nc3ccc(C(=O)NC4CCN(C)CC4)cc3OC)nc2N1C1CCCC1
Method in brief: (§1)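 Thermal stability values are relative to control samples and come from duplicates. They are expressed as log2 fold changes. For measurement, K562 cells (2×10^6 cells/mL) received 10 μM compound for 30 min, and aliquots were heated for 3 min over 48°C-58°C, pooled, and extracted at 4°C in PBS with 0.5% NP-40. Soluble protein, the supernatant after 21,000xg for 90 min, was quantified by TMTpro 16plex LC-MS/MS with equalised channel sums.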

[2] = compound: CC[C@@H]1C(=O)N(C)c2cnc(Nc3ccc(C(=O)N[C@H]4CC[C@H](N5CCN(CC6CC6)CC5)CC4)cc3OC)nc2N1C(C)C [volasertib]
Method in brief: as §1

[3] = compound: CC[C@H](C)N1C=C(C2=C(C=C(C=C21)C3=CN=C(C=C3)N4CCNCC4)C(=O)NCC5=C(C=C(NC5=O)C)C)C
Method in brief: as §1

[4] = compound: CC[C@H](C)[C@@H](C(=O)N[C@@H]([C@@H](C)O)C(=O)N[C@@H](CC(C)C)C(=O)[C@]1(CO1)C)NC(=O)[C@H]([C@@H](C)CC)N(C)C(=O)C [epoxomicin]
Method in brief: as §1

[5] = compound: CCn1c(C(=O)N(C2CC2)C2CC2)cc2c3c(ncn3C)c(Nc3cc(C)n(C)n3)nc21
Method in brief: as §1

[6] = compound: CCn1cc(-c2ccnc3[nH]c(-c4cccc(CN(C)C)c4)cc23)c(-c2ccc(NC(=O)N(C)C)cc2)n1
Method in brief: as §1

[7] = compound: CN(C)CC(=O)Nc1ccc2[nH]c(=O)c3ccccc3c2c1
Method in brief: as §1

[8] = compound: CN(CCOC1=CC=C(C=C1)C[C@H]2C(=O)NC(=O)S2)C3=CC=CC=N3 (racemic) [rosiglitazone]
Method in brief: as §1

[9] = compound: CN1C2=C(C3=C1C(=O)N(N=C3)CC4=CC(=CC=C4)N)SC(=C2)S(=O)C
Method in brief: as §1

[10] = compound: CN1CCC(CNc2ccc3ncc(-c4cccc(OC(F)(F)F)c4)n3n2)CC1
Method in brief: as §1

[11] = compound: CN1CCN(CCOc2cc(OC3CCOCC3)c3c(Nc4c(Cl)ccc5c4OCO5)ncnc3c2)CC1 [saracatinib]
Method in brief: as §1

[12] = compound: CN1CCN(c2nc(C3=C(c4c[nH]c5ccccc45)C(=O)NC3=O)c3ccccc3n2)CC1 [sotrastaurin]
Method in brief: as §1

[13] = compound: CN1CC[C@H](c2c(O)cc(O)c3c(=O)cc(-c4ccccc4Cl)oc23)[C@H](O)C1 [alvocidib]
Method in brief: as §1

[14] = compound: CN1CCc2c(c3ccccc3n2Cc2ccc(C(=O)NO)cc2)C1 [Tubastatin A]
Method in brief: as §1

[15] = compound: CNC(=O)C1=CC=CC=C1NC2=NC(=NC=C2Cl)NC3=C(C=C(C=C3)N4CCOCC4)OC
Method in brief: as §1

[16] = compound: CNC(=O)c1ccc(Nc2ncc(C(F)(F)F)c(NCc3nccnc3N(C)S(C)(=O)=O)n2)cc1 [defactinib]
Method in brief: as §1

[17] = compound: CNCc1ccc(-c2[nH]c3cc(F)cc4c3c2CCNC4=O)cc1 [rucaparib]
Method in brief: as §1

[18] = compound: CNc1nc(-c2ccc3c(N)n[nH]c3c2)cc(N2C[C@@H](C(=O)NC3CCCCC3)CC[C@H]2C)n1
Method in brief: as §1

[19] = compound: COC(=O)N[C@@H](C)CNc1nccc(-c2cn(C(C)C)nc2-c2cc(Cl)cc(NS(C)(=O)=O)c2F)n1 [encorafenib]
Method in brief: as §1

[20] = compound: COC(=O)[C@H](CCSC)NC(=O)C1=C(C=C(C=C1)NC[C@H](CS)N)C2=CC=CC=C2
Method in brief: as §1

UniProt Q9NRD1, sequence (Q9NRD1 whole entry, looked up): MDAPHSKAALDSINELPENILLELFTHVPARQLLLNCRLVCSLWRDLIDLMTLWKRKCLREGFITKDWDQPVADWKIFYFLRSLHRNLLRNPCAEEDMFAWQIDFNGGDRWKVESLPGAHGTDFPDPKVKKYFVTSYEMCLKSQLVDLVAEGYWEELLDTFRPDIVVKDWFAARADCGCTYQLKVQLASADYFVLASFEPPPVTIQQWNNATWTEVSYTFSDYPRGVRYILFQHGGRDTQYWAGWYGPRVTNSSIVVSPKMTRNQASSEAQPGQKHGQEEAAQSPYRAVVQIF
UniProt P05114, sequence (P05114 whole entry, looked up): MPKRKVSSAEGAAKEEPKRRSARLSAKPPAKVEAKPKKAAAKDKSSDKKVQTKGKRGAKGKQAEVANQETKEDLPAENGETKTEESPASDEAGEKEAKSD
UniProt P50213, sequence (P50213 whole entry, looked up): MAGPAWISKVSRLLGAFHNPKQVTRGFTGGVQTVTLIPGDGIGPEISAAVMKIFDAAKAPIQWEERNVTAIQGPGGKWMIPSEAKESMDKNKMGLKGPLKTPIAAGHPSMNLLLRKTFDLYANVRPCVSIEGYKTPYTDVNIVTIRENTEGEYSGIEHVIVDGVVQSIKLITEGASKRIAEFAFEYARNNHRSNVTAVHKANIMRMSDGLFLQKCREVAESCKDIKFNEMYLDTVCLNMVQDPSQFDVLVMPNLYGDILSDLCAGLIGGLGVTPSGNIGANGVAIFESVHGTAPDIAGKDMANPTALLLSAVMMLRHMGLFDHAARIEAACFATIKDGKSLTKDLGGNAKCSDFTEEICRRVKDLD
UniProt Q96I24, sequence (Q96I24 whole entry, looked up): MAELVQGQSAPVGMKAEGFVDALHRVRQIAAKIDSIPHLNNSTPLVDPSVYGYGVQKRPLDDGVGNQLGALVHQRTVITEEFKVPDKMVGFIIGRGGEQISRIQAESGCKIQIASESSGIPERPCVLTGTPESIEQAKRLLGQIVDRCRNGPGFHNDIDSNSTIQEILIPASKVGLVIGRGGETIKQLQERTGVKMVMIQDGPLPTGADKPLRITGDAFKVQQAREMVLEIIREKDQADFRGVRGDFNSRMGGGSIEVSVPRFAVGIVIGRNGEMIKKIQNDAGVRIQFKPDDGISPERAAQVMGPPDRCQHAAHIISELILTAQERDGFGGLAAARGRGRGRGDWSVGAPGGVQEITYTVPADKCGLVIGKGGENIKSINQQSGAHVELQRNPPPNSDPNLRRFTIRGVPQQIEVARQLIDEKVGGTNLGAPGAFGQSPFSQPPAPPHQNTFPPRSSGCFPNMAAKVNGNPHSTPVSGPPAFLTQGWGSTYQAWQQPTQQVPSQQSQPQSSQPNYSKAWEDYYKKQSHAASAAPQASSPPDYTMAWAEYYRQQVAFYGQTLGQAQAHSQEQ
UniProt P22830, sequence (P22830 whole entry, looked up): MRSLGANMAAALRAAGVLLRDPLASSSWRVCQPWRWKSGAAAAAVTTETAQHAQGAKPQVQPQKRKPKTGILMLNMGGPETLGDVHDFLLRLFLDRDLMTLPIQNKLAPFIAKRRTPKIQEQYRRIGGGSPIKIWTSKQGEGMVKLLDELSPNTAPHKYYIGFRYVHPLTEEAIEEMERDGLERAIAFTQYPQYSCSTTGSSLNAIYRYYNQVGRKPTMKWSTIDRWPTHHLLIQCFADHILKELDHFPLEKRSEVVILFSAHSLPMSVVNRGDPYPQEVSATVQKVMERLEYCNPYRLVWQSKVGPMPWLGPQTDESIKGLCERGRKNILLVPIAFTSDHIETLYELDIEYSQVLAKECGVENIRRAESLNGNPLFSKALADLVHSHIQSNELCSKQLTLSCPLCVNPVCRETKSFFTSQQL
UniProt O75146, sequence (O75146 whole entry, looked up): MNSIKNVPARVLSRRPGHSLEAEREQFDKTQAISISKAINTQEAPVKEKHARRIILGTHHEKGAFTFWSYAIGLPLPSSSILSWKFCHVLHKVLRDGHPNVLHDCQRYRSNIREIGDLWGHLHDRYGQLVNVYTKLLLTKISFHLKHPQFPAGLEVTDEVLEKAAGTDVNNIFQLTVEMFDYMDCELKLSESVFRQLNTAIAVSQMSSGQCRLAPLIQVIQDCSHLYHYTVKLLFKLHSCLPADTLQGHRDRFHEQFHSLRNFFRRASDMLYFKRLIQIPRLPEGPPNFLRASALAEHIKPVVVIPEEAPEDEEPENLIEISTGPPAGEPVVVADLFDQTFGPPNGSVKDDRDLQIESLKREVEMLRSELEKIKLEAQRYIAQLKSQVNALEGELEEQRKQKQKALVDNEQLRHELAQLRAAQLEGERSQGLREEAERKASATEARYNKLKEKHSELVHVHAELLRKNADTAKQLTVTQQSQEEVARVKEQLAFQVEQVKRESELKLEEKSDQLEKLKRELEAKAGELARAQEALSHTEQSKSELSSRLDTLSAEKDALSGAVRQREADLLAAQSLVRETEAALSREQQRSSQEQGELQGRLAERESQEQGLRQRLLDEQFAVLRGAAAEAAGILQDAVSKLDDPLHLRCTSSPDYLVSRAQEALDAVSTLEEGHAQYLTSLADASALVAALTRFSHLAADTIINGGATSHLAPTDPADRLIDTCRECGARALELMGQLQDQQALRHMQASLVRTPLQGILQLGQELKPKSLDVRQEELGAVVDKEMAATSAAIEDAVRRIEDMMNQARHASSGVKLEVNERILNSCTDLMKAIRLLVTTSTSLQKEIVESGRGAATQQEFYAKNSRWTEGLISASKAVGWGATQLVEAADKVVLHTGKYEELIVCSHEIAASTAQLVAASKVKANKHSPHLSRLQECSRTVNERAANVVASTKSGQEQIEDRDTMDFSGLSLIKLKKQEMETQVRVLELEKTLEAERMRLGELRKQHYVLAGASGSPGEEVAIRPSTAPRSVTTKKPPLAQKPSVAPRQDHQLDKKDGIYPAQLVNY
UniProt Q96HJ9, sequence (Q96HJ9 whole entry, looked up): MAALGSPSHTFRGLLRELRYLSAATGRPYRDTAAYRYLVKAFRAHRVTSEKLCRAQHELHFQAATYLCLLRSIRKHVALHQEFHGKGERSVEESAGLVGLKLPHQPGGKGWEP
UniProt P51570, sequence (P51570 whole entry, looked up): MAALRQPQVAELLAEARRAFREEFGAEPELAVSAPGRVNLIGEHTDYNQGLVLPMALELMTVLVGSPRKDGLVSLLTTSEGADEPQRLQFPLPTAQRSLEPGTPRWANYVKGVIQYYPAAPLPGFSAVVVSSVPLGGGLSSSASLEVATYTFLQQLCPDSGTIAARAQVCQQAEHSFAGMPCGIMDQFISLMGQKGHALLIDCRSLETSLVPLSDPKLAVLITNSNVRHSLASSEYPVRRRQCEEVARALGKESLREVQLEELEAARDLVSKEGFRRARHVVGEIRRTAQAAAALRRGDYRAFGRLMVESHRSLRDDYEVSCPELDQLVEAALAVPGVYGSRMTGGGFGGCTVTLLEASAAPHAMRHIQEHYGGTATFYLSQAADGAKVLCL
UniProt P40939, sequence (P40939 whole entry, looked up): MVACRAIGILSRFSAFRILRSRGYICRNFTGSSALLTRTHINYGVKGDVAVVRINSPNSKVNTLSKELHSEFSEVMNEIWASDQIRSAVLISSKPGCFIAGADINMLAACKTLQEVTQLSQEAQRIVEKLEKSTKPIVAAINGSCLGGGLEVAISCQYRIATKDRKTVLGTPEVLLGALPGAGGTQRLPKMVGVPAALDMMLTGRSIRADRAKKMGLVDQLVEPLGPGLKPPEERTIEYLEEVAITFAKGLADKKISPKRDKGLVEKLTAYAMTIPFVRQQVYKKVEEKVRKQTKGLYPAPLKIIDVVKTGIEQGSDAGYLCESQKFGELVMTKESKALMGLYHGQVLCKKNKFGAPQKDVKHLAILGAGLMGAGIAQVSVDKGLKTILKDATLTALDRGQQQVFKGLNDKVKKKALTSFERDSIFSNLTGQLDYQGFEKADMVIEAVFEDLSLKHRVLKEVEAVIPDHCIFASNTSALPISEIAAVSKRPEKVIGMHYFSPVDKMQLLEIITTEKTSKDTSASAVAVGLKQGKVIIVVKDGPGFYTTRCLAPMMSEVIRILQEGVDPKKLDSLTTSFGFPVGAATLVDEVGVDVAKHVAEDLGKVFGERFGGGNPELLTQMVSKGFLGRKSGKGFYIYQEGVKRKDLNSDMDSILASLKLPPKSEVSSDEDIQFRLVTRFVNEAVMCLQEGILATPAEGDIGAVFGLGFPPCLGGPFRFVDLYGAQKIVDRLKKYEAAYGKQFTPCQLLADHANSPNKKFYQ
UniProt P29083, sequence (P29083 whole entry, looked up): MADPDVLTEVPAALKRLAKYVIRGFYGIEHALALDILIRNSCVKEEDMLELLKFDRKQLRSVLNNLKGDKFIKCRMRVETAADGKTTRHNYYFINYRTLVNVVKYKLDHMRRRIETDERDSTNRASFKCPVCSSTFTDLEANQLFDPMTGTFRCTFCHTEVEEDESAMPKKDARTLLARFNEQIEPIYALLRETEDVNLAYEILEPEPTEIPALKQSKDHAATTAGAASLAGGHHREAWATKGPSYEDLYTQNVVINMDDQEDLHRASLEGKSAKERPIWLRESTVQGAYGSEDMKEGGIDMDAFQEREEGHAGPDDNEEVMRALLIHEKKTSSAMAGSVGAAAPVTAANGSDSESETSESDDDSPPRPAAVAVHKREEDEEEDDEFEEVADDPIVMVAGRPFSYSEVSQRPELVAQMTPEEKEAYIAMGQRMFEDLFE
UniProt P06280, sequence (P06280 whole entry, looked up): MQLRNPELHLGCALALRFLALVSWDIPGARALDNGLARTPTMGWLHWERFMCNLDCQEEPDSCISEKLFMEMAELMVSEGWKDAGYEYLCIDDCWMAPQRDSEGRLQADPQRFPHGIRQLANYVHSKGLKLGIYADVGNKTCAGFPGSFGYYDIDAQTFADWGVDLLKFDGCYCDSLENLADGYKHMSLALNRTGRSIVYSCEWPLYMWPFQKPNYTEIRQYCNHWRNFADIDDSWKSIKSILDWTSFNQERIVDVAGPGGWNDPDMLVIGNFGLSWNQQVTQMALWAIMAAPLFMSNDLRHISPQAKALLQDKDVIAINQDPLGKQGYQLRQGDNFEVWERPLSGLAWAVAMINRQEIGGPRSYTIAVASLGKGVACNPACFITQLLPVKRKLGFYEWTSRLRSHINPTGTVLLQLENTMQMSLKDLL

Target	log2 fold change [1]	log2 fold change [2]	log2 fold change [3]	log2 fold change [4]	log2 fold change [5]	log2 fold change [6]	log2 fold change [7]	log2 fold change [8]	log2 fold change [9]	log2 fold change [10]	log2 fold change [11]	log2 fold change [12]	log2 fold change [13]	log2 fold change [14]	log2 fold change [15]	log2 fold change [16]	log2 fold change [17]	log2 fold change [18]	log2 fold change [19]	log2 fold change [20]
GLA (UniProt P06280)	-0.449 (active)	-0.911 (active)	0.002	0.026	0.016	0.03	-0.001	-0.07	0.005	-0.535 (active)	0.056	-0.027	-0.008	-0.027	-0.02	0.008	0.04	-0.043	-0.022	0.059
IDH3A (UniProt P50213)	-0.031	-0.01	0.004	0.063	0	-0.027	0	0.008	-0.064	0.033	-0.004	0.008	-0.056	-0.058	-0.026	-0.023	-0.031	-0.026	-0.01	0.002
FMC1 (UniProt Q96HJ9)	0.04	0.102	-0.039	0.059	-0.102	0.046	-0.057	0.044	-0.01	-0.02	0.139	0.09	0.026	0.034	0.113	-0.056	-0.023	-0.071	-0.105	0.051
GTF3C4 (UniProt Q9UKN8)	-0.002	-0.263 (active)	0.001	-0.001	-0.003	-0.003	-0.024	0.012	0.007	0	0.06	0.021	-0.03	-0.009	-0.005	-0.081	0.029	-0.001	0.043	-0.01
HHEX (UniProt Q03014)	0.027	0.07	0.053	0.164	0.019	0.05	0.234	-0.029	0.117	-0.023	0.095	-0.068	-0.146	0.126	0.035	-0.173	0.04	-0.011	-0.061	0.651
HMGN1 (UniProt P05114)	0.054	0.141	-0.044	-0.008	0.063	0.045	-0.094	-0.027	0.039	0.101	0.024	0.068	0.149	-0.087	0.03	0.09	0.043	-0.064	-0.01	0.011
HIP1R (UniProt O75146)	-0.035	-0.268 (active)	0.015	0.051	-0.04	-0.016	-0.017	0.067	0.026	-0.134	0.051	-0.045	-0.069	0.007	0.037	-0.063	0.018	0.015	-0.019	0.016
FECH isoform 2 (UniProt P22830)	0.399	0.368	0.037	-0.088	0.251	0.203	0.001	0	-0.123	0.163	-0.035	0.008	-0.016	-0.12	0.245	0.102	0.043	0.538	-0.033	-0.116
FBXO6 (UniProt Q9NRD1)	0.683 (active)	0.696 (active)	0.096	-0.029	-0.037	-0.038	0.036	0.006	0.005	0.366 (active)	0.042	-0.085	-0.092	-0.016	0.031	-0.038	-0.064	0.011	0.033	-0.099
GTF2E1 (UniProt P29083)	-0.267	-0.567 (active)	0.096	-0.015	-0.062	0.023	0.072	0.033	-0.034	-0.084	-0.026	-0.11	-0.148	0.064	0	-0.272	-0.126	-0.047	0.199	-0.099
FUBP3 (UniProt Q96I24)	0.061	-0.251 (active)	0.045	0.021	0.025	0.064	-0.028	0.016	0.02	0.059	0.012	0.05	0.129	-0.092	-0.039	0.184	0.167	-0.049	-0.003	-0.032
GSTP1 (UniProt P09211)	0.295 (active)	0.362 (active)	0.009	-0.025	0.032	0.012	-0.013	0.007	-0.066	-0.034	-0.011	0.053	-0.051	-0.015	-0.001	-0.033	-0.046	0.02	-0.007	0.027
HADHA (UniProt P40939)	0.03	0.469	0.107	0.055	0.231	-0.233	0.023	-0.019	-0.053	-0.334	-0.102	0.032	-0.238	0.05	0.044	-0.19	0.177	0.595 (active)	-0.024	-0.191
FBXO3 (UniProt Q9UK99)	0.041	0.042	0.052	0.007	0.001	-0.074	-0.03	0.045	0.023	-0.038	0.029	0.049	-0.048	0.157	-0.051	0.072	0.016	-0.076	0.018	-0.005
GALK1 isoform 2 (UniProt P51570)	-0.03	-0.009	0.053	0.131	0.026	-0.064	0.106	0.024	-0.049	-0.03	0.117	-0.096	-0.035	-0.011	-0.049	-0.032	-0.014	0.055	0.007	-0.006
GLCCI1 (UniProt Q86VQ1)	-0.048	0.108	0.15	-0.022	0.087	0.088	-0.035	-0.053	-0.023	-0.328 (active)	-0.017	-0.016	0.002	0.082	-0.057	-0.072	0.087	-0.063	0.026	-0.051
